This is an account of results in PubChem BioAssay (NCI).

This is part of a sample that, as a whole, favours compounds with a hit. Of some 83,000 tested, about 20% had one in any assay.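 Values shown are percent growth following 48 h exposure of cells in 96-well plates to a single concentration of compound; below 10 was considered active.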 Unmarked numbers belong to inactive results. Calls of active or inactive are those of the source.

The assay concerns SK-MEL-5 melanoma. The experiment in a line: NCI-60 one-dose screen, 48 h (100 = growth as untreated, 0 = no growth, -100 = all killed). The note with it: 10 µM unless noted. The method, then:
Growth inhibition of the SK-MEL-5 human tumor cell line is measured as a screen for anti-cancer activity. Cells are grown in 96 well plates and exposed to the test compound for 48 hours. Compounds are tested at a single concentration, which is 10^-5 M for most compounds. The reported endpoint is percent growth (GI% or GIPRCNT), where numbers from 0 - 100% represent growth inhibition, and numbers from -100% - 0 represent cell death. For example, a value of 40 represents 60% growth inhibition. A value of 0 means no net growth occurred over the course of the experiment. A value of -40 indicates 40% of cells at the beginning of the experiment died by the end of the experiment. A value of -100 means all cells are dead at the end of the experiment.
NCI-60 Human Tumor Cell Lines Screen was performed using the standard one-dose NCI protocol, which is described in more detail at https://dtp.cancer.gov/discovery_development/nci-60/default.htm.
Compounds with GIPRCNT values below 10 were considered active. Activity score was based on GIPRCNT using the following formula: […]
Score is 0 for GIPRCNT values of 100 or above, 50 for GIPRCNT values of 0, and 100 for GIPRCNT values of -100.
In the case of `Cc1ccc(OCCn2c(C)nn(-c3ccc(Cl)cc3)c2=O)cc1`, the growth is 109%.

As for `O=C1Nc2cc(Cl)ccc2/C1=C/c1ccc(N2CCOCC2)s1`, the growth is 104%.

In the case of `O=C(/C=C/CN1CCOCC1)Nc1cc2c(Nc3cccc(Cl)c3F)ncnc2cc1OCCOC(F)F`, the growth is 86.9%.

For `CC[C@]1(O)C[C@@H]2CN(Cc3c([nH]c4ccccc34)[C@@](C(=O)OC)(c3cc4c(cc3OC)N(C)[C@H]3[C@@](O)(C(=O)OC)[C@H](OC(C)=O)[C@]5(CC)[C@@H]6C[C@@H]6CN6CC[C@]43[C@@H]65)C2)C1`, the growth is 2.99% (active).

As for `O=C(CCC(=O)OC1CCCC1)OC1CCCC1`, the growth was 99.3%.

Take `O=Nc1c(-c2c(O)[nH]c3ccc([N+](=O)[O-])cc23)[nH]c2ccc(O)cc12`: the growth was -40.9% (active).

As for `COc1ccc(/C=C/C(=O)OCC(=O)NNC(=O)c2ccccc2)cc1OC`, the growth is 97.8%.

In the case of `COc1ccc(-c2nc3sccn3c2-c2ccnc(NCCCNS(=O)(=O)c3ccc(C)cc3)n2)cc1`, the growth was -5.18% (active).

Regarding `CN(C)c1ccc(C2CC(c3ccccc3)=NN2/C=C2\SC(=O)NC2=O)cc1` (stereo not given), the growth is 78.8%.

With `CCCCC[C@@H]1Cc2cc(O)c(C(=O)O)c3c2[C@H](C[C@@]2(CCCO2)O3)O1`, the growth is 111%.

Take `COc1ccc(/C=C2\Oc3cc(OCCN4CCCC4)ccc3C2=O)c(OC)c1`: the growth was 90.2%.

Turning to `COc1cc(Cn2c(SCC(=O)Nc3cc(OC)c(OC)c(OC)c3)nc3ccccc3c2=O)cc(OC)c1OC`, the growth was 90.4%.

As to `COc1ccc(/C=C/C(=O)c2cc(OC)c(OC)c(OC)c2)cc1OCc1cn(Cc2ccc(F)cc2)nn1`, the growth was 80.8%.

As for `CCCCCCCCCCCCCCCCCCOc1cccc(CCOP(=O)(O)OCC[N+](C)(C)C)c1`, the growth was 91.1%.

For `Cc1cc(NC(=O)COC(=O)c2sc3cc(F)ccc3c2Cl)no1`, the growth was 110%.

For `CCC(c1ccc(OC)cc1)C(CC)c1ccc(OCC[N+](C)(C)C)cc1` (stereo not given), the growth was 15.4%.

Take `COc1cc2c3c(c(=O)oc2cc1OS(=O)(=O)c1ccc(C(F)(F)F)cc1)CCCCC3`: the growth is 69.5%.

With `COc1ccc(-c2nc(-c3ccccc3)c(-c3ccccc3)n2C2CC2)cc1OC1CCCCC1`, the growth was 36%.

With `COc1ccc2c(c1)C(=O)/C(=C/c1ccc(O)cc1)O2`, the growth is 87.8%.

As to `O=C(Nc1ccc(F)cc1)c1cc([N+](=O)[O-])ccc1O`, the growth was 30%.

Take `COc1ncc(-c2ccc3ncnc(Nc4cccc(Cl)c4)c3c2)cc1NS(=O)(=O)CCN1CCOCC1`: the growth is -19.6% (active).

Consider `COc1cc(/C=C\c2cc(OC)c(OC)c(OC)c2)cc(N/C=C\C(=O)c2c[nH]c3ccccc23)c1OC`, for which the growth was 54.2%.

Turning to `C=C1C(=O)O[C@H]2[C@H]1CC/C(COC(=O)NCc1cc(OC)cc(OC)c1)=C\CC[C@@]1(C)O[C@@H]21`, the growth was 84.9%.

Regarding `COc1cc(CNC(=O)CCSc2nc3ccccc3c(=O)n2Cc2cc(OC)c(OC)c(OC)c2)cc(OC)c1OC`, the growth is 12.6%.

On to `O=C(CNC1CCCCC1)Nc1ccc(-c2nc3ccccc3s2)cc1`, for which the growth is 90.8%.

On to `Clc1nc(-c2cccnc2)nc2sc3c(c12)CCCCCC3`, for which the growth was 96.8%.

As for `CCOC(=O)[C@H](CSSc1ncnc2cc[nH]c12)NC(=O)[C@@H](C)c1ccc2cc(OC)ccc2c1`, the growth is 45%.

Take `O=C(NCCCN1CCN(CCCNC(=O)C2CCCCC2)CC1)C1CCCCC1`: the growth is 105%.

With `CC/C=C\C/C=C\C[C@H](O)C/C=C1/C(=O)C=C[C@H]1C/C=C\CCC(=O)OC`, the growth was 24.5% [8.25 µM].

With `CC(=O)Nc1nc(C(=O)N2N=C(C)/C(=C/c3ccccc3)C2=O)cs1`, the growth is 108%.

As to `COc1cc(-c2nc(-c3nc4ccccc4[nH]3)cc3c2[nH]c2ccccc23)cc(OC)c1OC`, the growth was 29%.

Take `O=C(c1ccccc1)C(Cl)C(Cl)c1ccccc1` (stereo not given): the growth is 88.8%.

Take `O=C1CCC/C=C\C[C@H]2C=CC(=O)/C2=C/C[C@H](C/C=C\CC(F)(F)F)O1`: the growth is -90.7% (active).

In the case of `O=C(CN1CCN(c2cc3c(cc2F)c(=O)c(C(=O)O)cn3C2CC2)CC1)Nc1ccc(C(=O)/C=C/c2ccc(Cl)cc2)cc1`, the growth was 96.8%.

Turning to `CC(C)N(Cc1ccc(CN(C(=O)CCl)C(C)C)cc1)C(=O)CCl`, the growth is 17.9%.

Take `Cc1cc(-c2ccccc2)c(C)n1Cc1ccc(Cl)cc1`: the growth was 40.7%.

Regarding `Nc1ccc(S(=O)(=O)c2ccc(Cl)cc2)cc1`, the growth is 95.2%.

Take `COc1ccc(OC)c(-c2ccc(-c3ccccc3N)c3[nH]c4ccccc4c23)c1`: the growth was 79.4%.

`CC1=C(C#N)C(C)(C)C(C#N)=C(C)N1`: the growth is 101%.

Regarding `COc1cccc(-c2nc3sccn3c2-c2ccnc(NCCCNS(=O)(=O)c3ccccc3)n2)c1`, the growth is 9.71% (active).
